Results reported in ChEMBL document CHEMBL3988442, “University of Dundee, Small-Polar-MMV Screening Library” (2021).
Hit rate of the full screen: of about 48,000 compounds, about 13,000 (27%) showed an effect of 50% or more. Some of the results follow.

system: Wolbachia pipientis; experiment: Anti-Wolbachia Cell-Based Screen; type: functional; parameters: scale not given: in the data most compounds retested in dose-response had high values; settings: 5 µM

Row | Structure (SMILES) | Percent Effect [%]
1 | CCc1noc(CS(=O)(=O)c2cccc(OC)c2)n1 | -12.89
2 | CCn1nc2c(cc1=O)CN(CC(=O)N(C)c1nccs1)CC2 | -28.1
3 | Cc1nc(NC(=O)NC2CC(=O)N(C(C)C)C2)nn1C(C)C (stereo not drawn) | -10.65
4 | Cc1cccc(CN2CCc3ncnc(-c4ccsc4)c3CC2)n1.O=C(O)C(F)(F)F | 18.15
5 | O=C(NCCNC(=O)C1CC1)c1cnc(-c2ccccc2)nc1 | 15.61
6 | Cc1cc(CN2CCC(CNC(=O)CN3CCCCCC3)C2)[nH]n1 (stereo not drawn) | 4.399
7 | COc1ccc(CNC2CCc3ncnn3C2)cc1OCC1CC1 (stereo not drawn) | 83.43
8 | COCCN1Cc2nccn2CC(COCc2csc(C)n2)C1.O=C(O)C(F)(F)F.O=C(O)C(F)(F)F (stereo not drawn) | 102.1
9 | CCOCC1CN(S(=O)(=O)C2CC2)Cc2nn(C)cc21 (stereo not drawn) | -10.65
10 | COCCn1ccc2c(C(=O)Nc3nc4c(s3)CCC4)cccc21 | 149.9
11 | CCn1cnnc1CNC(=O)c1cc(Cl)ccc1O | 6.278
12 | CN(CC1CCCO1)C1CCN(CCc2ccccn2)CC1 (stereo not drawn) | 4.903
13 | CC(=O)NCc1ccc(C(=O)N2CCCC2c2c(C)nn(C)c2C)o1 (stereo not drawn) | 97.07
14 | O=C(Cc1ccsc1)NC1CCc2c(ccc(=O)n2CC2CC2)C1 (stereo not drawn) | -22.09
15 | Cc1nn(C)cc1C(=O)NC(CC(C)C)C(=O)Nc1cc[nH]n1 (stereo not drawn) | 1.449
16 | CCc1ccc(NS(=O)(=O)CC2=NC(=O)n3cccc3C2=O)cc1 | 11.57
17 | Cc1cc(C)n2ncc(CN3CCC(Cn4cc(CO)nn4)CC3)c2n1 | 8.529
18 | [O-][S+](Cc1c(F)cccc1Cl)Cc1nnnn1C1CC1 (stereo not drawn) | 117.1
19 | O=S(=O)(C1CC1)N1CCC2(CC1)CC(Oc1ccccn1)CO2 (stereo not drawn) | -5.73
20 | COCCC1(C(=O)O)CCN(c2cc(C)c3ccccc3n2)CC1 | -3.456
21 | COc1c(C2CCCN2C(=O)c2ccc(O)nc2)c(C)nn1C (stereo not drawn) | 97.38
22 | Cc1cccc(C(=O)N2CCC3(CC2)CC(c2ccccc2)C(=O)N3)c1 (stereo not drawn) | -4.545
23 | COc1ccc(C2CC(=O)Nc3c2cnn3C)cc1 (stereo not drawn) | 32.7
